Screening results deposited in PubChem by Bradner/Qi Labs at DFCI.
CBX7 AlphaScr – CBX7 chromodomain binding inhibitors, primary screen, biochemical, AlphaScreen | AlphaScreen His6-CBX7 / biotin-H3K27me3 peptide binding; active compounds read low | normalised signal (fraction of DMSO) (concentration not given with the values) | 1.1% of 66,000 active | AID 1224903, 2016; in the data active = normalised signal below about 0.5
Target sequence (O95931 whole entry, looked up): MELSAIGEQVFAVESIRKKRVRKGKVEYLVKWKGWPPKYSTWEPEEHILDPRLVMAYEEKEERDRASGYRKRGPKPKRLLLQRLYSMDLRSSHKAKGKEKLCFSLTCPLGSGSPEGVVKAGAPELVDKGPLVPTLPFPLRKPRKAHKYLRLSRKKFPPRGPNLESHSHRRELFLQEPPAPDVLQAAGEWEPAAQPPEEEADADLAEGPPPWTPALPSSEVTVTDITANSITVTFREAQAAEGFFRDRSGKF
Large screens that a line does not name were inactive. Many of the other results were omitted from the sample, so hits are more common in it than they were.

COc1ccc(NC(=O)c2c(NCc3cccs3)sc3c2CCC3)cc1	none
Cc1c(-c2ccccc2)nc2sc3c(c2c1N)CCCCC3	none
COc1ccc(CN2CC(C(=O)NCc3ccc(F)cc3)CC2=O)cc1 (stereo unspecified)	none
CCOc1ccc(-c2nnc(Nc3cccc(O)c3)c3ccccc23)cc1	CBX7 AlphaScr 0.49
CN(C)S(=O)(=O)c1ccc(C(=O)Nc2nnc(-c3ccc(Cl)s3)o2)cc1	CBX7 AlphaScr 0.22
COc1ccccc1-n1nc(C(=O)N(C)c2ccc(Cl)cc2)c2ccccc2c1=O	none
COc1ccc(Cl)cc1NC(=O)c1c(NCc2sccc2C)sc2c1CCCC2	CBX7 AlphaScr 0.388
COC(=O)c1ccc(NC(=O)c2cc3c(CO)cnc(C)c3oc2=O)cc1	none
O=c1cc(-c2ccccc2)nc(Nc2nc3ccccc3o2)[nH]1	none
COc1ccccc1NC(=O)c1c(NCc2sccc2C)sc2c1CCCCC2	none
Cc1cccc(NC(=O)c2cnc3scc(C)n3c2=O)c1C	none
CCOc1ccc2nc(N3CCCC(C(=O)Nc4c(C)cccc4C)C3)sc2c1 (stereo unspecified)	none
CCOC(=O)c1oc2ccccc2c1NC(=O)c1ccc(S(=O)(=O)N(C)Cc2ccccc2)cc1	none
O=C(Cc1c(O)c2ccccc2[nH]c1=O)NCc1ccncc1	none
COc1ccc(CNC(=O)C(N)=O)cc1	none
Fc1ccc(-c2nc(-c3ccccc3)c(-c3cccs3)[nH]2)cc1	none
Cc1cccc2nc(-c3ccccn3)c(Nc3ccc(F)cc3)n12	CBX7 AlphaScr 0.0586
Cc1ccc(Cl)c(OCC(O)Cn2cnc3cc(C)c(C)cc32)c1 (stereo unspecified)	none
O=C(CCn1nc(-c2ccc(Cl)cc2)ccc1=O)NCCCN1CCCCCC1	none
Cc1cc(NS(=O)(=O)c2ccc(N3CCCC3=O)cc2)no1	none
COc1ccc(-c2nnc(NC(=O)c3ccc(S(=O)(=O)N4CC(C)CC(C)C4)cc3)o2)cc1 (stereo unspecified)	none
O=C1c2ccccc2C(=O)N1c1cccc(-c2csc(Nc3ccc4c(c3)OCO4)n2)c1	none
COc1ccc(Nc2oc(COc3ccccc3F)nc2C#N)cc1	none
Oc1cccc(-c2nc(-c3ccccc3)c(-c3ccc(F)cc3)[nH]2)c1	CBX7 AlphaScr 0.35
COc1ccc(Nc2nc(C)cc(C)c2C(N)=O)cc1OC	none
CCCCn1c(CCCNC(=O)c2cccc(C)c2)nc2ccccc21	none
CCOc1ccc(CCNC(=O)Cn2ncc3ccsc3c2=O)cc1	none
COc1ccc(-c2nc3ccccc3n2Cc2cccc(C)c2)cc1OC	none
O=C(CSc1nnc(-c2ccc(Cl)cc2Cl)o1)NCc1ccccc1	none
O=C(CCc1cn(Cc2ccccc2)c2ccccc12)NCCc1ccc(Cl)cc1	none
Cc1ccc(Nc2c(-c3ccccn3)nc3ccc(Br)cn23)cc1	none
CC1CCc2c(C(=O)NCC3CCCO3)csc2C1 (stereo unspecified)	none
CC1CCCCN1S(=O)(=O)c1ccc(C(=O)Nc2nnc(C3CC3)o2)cc1 (stereo unspecified)	CBX7 AlphaScr 0.00088
CCCCN(CC)S(=O)(=O)c1ccc(C(=O)Nc2nnc(-c3cccs3)o2)cc1	none
CC(C)c1ccc(Cn2c(COc3ccc(Cl)cc3)nc3ccccc32)cc1	none
CCOC(=O)c1ccc(NC(=O)CSc2nnc(-c3cccnc3)o2)cc1	none
Cc1ccc(NCC(O)Cn2c(C)c(C)c3ccccc32)cc1C (stereo unspecified)	none
COc1cccc(C2CC(c3cccc(Br)c3)Nc3ncnn32)c1 (stereo unspecified)	none
O=C(NCCCn1ccnc1)c1cc(-c2ccc(Cl)c(Cl)c2)on1	none
COCc1nnc(NC(=O)c2ccc(S(=O)(=O)N3CCCCC3C)cc2)o1 (stereo unspecified)	none
CCOC(=O)c1ccc(NC2c3ncccc3C(=O)N2Cc2ccc(F)cc2)cc1 (stereo unspecified)	CBX7 AlphaScr 0.445
c1ccc2[nH]c(-c3c[nH]c4ccccc34)nc2c1	none
O=c1nc(-c2ccccc2)c2cc(Br)ccc2[nH]1	none
COC(=O)c1c[nH]n2c(=O)c(Cc3ccccc3C)c(C)nc12	none
COc1ccccc1NC(=O)c1c(NCc2ccc(N(C)C)cc2)sc2c1CCC2	none
COC(=O)c1c[nH]n2c(NC3CCCC3)c(-c3cccc(C)c3)nc12	none
CC(=O)Nc1ccc(S(=O)(=O)Nc2ccc(S(=O)(=O)Nc3nccc(C)n3)cc2)cc1	none
CCN(CC)c1cc(-n2nc(C(F)(F)F)cc2-c2ccccc2)ncn1	none
Cc1ccc(C)c(Cc2c(C)nc3c(C(=O)NC(C)C)cnn3c2C)c1	none
O=C(Nc1ccc(Cl)cc1Cl)c1cc2nc(-c3ccc(Cl)c(Cl)c3)cc(C(F)(F)F)n2n1	none
CCOC(CNC(=O)c1ccc2c(c1)ncn2-c1cc(Cl)ccc1OC)OCC	none
Cc1nc2cc(NC(=O)c3ccc(S(=O)(=O)N(C)Cc4ccccc4)cc3)ccc2s1	none
Oc1cccc(Nc2nnc(-c3ccc(Cl)cc3)c3ccccc23)c1	none
CC(Nc1oc(COc2ccccc2F)nc1C#N)c1ccccc1 (stereo unspecified)	none
Cc1cccc(C)c1Nc1c(-c2ccsc2)nc2ccccn12	none
COc1ccc(N2CCN(c3oc(COc4ccccc4F)nc3C#N)CC2)cc1	none
COc1ccc(CN2C(=O)c3cccnc3C2O)cc1 (stereo unspecified)	CBX7 AlphaScr 0.0103
COC(=O)c1c[nH]n2c(NC3CCCCC3)c(-c3cccs3)nc12	none
Cc1cccn2c(Nc3ccc4c(c3)OCCO4)c(-c3ccc(N(C)C)cc3)nc12	CBX7 AlphaScr 0.41
COC(=O)c1c[nH]n2c(=O)c(Cc3cc(C)ccc3C)c(C)nc12	none
Cc1cccc(NC(=O)C(=O)NCCCn2ccnc2)c1	CBX7 AlphaScr 0.42
CC1CCCCN1CCNC(=O)Cn1nc(-c2ccccc2)ccc1=O (stereo unspecified)	none
O=C(CS(=O)(=O)c1nc(-c2ccccc2)cn1-c1ccc(Cl)cc1)Nc1ccccc1F	CBX7 AlphaScr 0.483
O=C(Nc1nnc(-c2ccc(Cl)s2)o1)c1ccc(S(=O)(=O)N2CCCC2)cc1	CBX7 AlphaScr 0.046
Cc1nc2c(C(=O)NC3CCC(C)CC3)c[nH]n2c(=O)c1Cc1ccccc1F (stereo unspecified)	none
COc1ccc(Nc2c(-c3ccccn3)nc3ccc(C)cn23)cc1	CBX7 AlphaScr 0.06
CC(C)(C)Cc1nnc(NC(=O)CSCc2ccccc2)s1	none
Cc1ccccc1NCc1nc2ccccc2n1Cc1ccccc1	CBX7 AlphaScr 0.42
Cc1nc(C)c(-c2csc(Nc3ccccc3)n2)s1	CBX7 AlphaScr 0.48
Clc1ccc2nc(-c3ccccn3)c(Nc3ccccc3)n2c1	none
CC(C)CCNC(=O)c1cn(C2CCCCC2)c(=O)c2c1c1ccccc1n2C	none
CCOCCCNC(=O)CN1N=C(c2ccccc2)CCC1=O	none
CCN(CC)c1ccc(NC(=O)c2c(-c3ccccc3)noc2C)c(C)c1	none
Cc1cccc(CCNC(=O)c2ccc(CNc3c(N4CCCCC4)c(=O)c3=O)cc2)c1	none
Cc1ccc(C)c(-c2[nH]c(-c3ccc(O)cc3)nc2-c2ccccc2)c1	none
COc1ccc(Nc2nc(-c3sc(N)nc3C)cs2)cc1	CBX7 AlphaScr 0.314
CCc1cccc(C)c1Nc1c(-c2ccc(C)s2)nc2cnccn12	none
CCc1nnc(NC(=O)c2ccc(Cc3ccccc3)cc2)s1	none
